According to the supplement of paper PMC10849652:
Targets with a hit are over-represented here; the source holds about 8,800 in all. About 0.5% of all pairs of compound and target were hits.

Key:
Assay in all cases: log2 fold change, soluble protein after heating vs DMSO (PISA); higher = thermal stabilisation; K562 lysate, 10 uM; active = over 0.2 and 3.5 SD of the protein, either way, in both replicates (recomputed)
[1] = compound: NCC(=O)Nc1ccc(-n2nc(C(F)(F)F)cc2-c2ccc3c(ccc4ccccc43)c2)cc1
How it was run: (§1)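 K562 pellets were dounce-homogenised in PBS pH 7.4 containing 1 mM MgCl2, and the crude extract, at 1 mg/mL protein, was exposed to 10 μM compound for 30 min. Aliquots were heated for 3 min across 48°C-58°C, pooled, brought to 0.5% NP-40 at 4°C and spun at 21,000xg for 90 min, with the supernatant taken as soluble protein. TMTpro 16plex LC-MS/MS with equalised channel sums quantified that protein. Values are log-two fold changes in thermal stability relative to solvent controls, taken from duplicates.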

vorinostat = compound: O=C(CCCCCCC(=O)Nc1ccccc1)NO [vorinostat]
How it was run: as §1

silmitasertib = compound: O=C(O)c1ccc2c(c1)nc(Nc1cccc(Cl)c1)c1ccncc12 [silmitasertib]
How it was run: as §1

[2] = compound: O=C1NC(=O)C(c2cnc3ccccn23)=C1c1cn2c3c(cc(F)cc13)CN(C(=O)N1CCCCC1)CC2
How it was run: as §1

entospletinib = compound: c1cn2cc(-c3ccc4cn[nH]c4c3)nc(Nc3ccc(N4CCOCC4)cc3)c2n1 [entospletinib]
How it was run: as §1

Measured: log2 fold change

ENGASE (UniProt Q8NFI3)
UniProt Q8NFI3, sequence (Q8NFI3 whole entry, looked up): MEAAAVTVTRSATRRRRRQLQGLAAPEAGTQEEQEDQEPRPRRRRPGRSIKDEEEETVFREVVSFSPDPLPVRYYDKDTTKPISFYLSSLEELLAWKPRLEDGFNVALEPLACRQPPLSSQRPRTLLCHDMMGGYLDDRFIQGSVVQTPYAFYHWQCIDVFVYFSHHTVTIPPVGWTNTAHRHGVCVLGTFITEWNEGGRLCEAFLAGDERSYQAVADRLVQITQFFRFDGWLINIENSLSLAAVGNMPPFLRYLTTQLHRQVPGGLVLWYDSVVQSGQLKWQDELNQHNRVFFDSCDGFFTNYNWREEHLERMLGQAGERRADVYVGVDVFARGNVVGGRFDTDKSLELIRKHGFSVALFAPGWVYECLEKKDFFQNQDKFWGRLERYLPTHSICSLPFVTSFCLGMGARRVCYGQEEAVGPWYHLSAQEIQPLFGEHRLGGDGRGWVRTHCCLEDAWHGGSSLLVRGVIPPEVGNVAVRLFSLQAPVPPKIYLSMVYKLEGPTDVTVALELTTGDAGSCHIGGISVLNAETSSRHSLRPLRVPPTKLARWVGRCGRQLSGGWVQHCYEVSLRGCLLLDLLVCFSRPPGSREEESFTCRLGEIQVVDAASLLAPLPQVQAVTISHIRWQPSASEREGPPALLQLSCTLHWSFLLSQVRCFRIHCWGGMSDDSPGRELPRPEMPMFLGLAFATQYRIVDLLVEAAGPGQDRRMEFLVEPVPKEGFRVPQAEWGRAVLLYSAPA
inactive: [1] -0.01 | silmitasertib 0.05 | [2] -0.013 | entospletinib -0.004
active: vorinostat -0.337

FAM118B (UniProt Q9BPY3)
active: vorinostat -0.273
inactive: [1] 0 | silmitasertib 0.018 | [2] 0 | entospletinib -0.005

FBXO30 (UniProt Q8TB52)
inactive: [1] -0.01 | silmitasertib 0.042 | [2] -0.019 | entospletinib 0.013
active: vorinostat -0.316

ENO2 (UniProt P09104)
inactive: [1] -0.021 | vorinostat 0.03 | silmitasertib -0.014 | [2] 0.001 | entospletinib -0.068

GAPDH (UniProt P04406)
active: vorinostat 0.309
inactive: [1] 0 | silmitasertib -0.033 | [2] 0.014 | entospletinib 0.003

EWSR1 isoform 5 (UniProt Q01844)
UniProt Q01844, sequence (Q01844 whole entry, looked up): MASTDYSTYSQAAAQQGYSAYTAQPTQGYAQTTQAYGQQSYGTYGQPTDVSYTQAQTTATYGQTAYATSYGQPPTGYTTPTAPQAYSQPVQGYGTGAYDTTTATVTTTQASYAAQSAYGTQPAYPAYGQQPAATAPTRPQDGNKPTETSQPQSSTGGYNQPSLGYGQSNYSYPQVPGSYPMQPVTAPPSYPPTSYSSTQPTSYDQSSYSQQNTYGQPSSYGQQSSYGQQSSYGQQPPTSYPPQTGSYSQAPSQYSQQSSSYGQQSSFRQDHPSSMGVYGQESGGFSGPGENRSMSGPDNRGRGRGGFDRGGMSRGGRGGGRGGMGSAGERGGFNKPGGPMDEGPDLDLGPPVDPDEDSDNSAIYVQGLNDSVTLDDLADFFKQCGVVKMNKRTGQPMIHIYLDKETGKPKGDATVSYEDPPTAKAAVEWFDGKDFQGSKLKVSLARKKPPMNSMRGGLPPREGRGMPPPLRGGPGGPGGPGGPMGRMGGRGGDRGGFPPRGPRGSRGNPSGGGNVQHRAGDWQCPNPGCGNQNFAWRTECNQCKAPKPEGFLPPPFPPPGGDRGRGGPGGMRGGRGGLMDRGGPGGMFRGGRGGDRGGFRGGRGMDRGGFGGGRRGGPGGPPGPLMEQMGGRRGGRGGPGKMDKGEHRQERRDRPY
inactive: [1] 0.027 | vorinostat 0.036 | silmitasertib -0.034 | [2] 0.006 | entospletinib 0.014

FOXJ3 (UniProt Q9UPW0)
UniProt Q9UPW0, sequence (Q9UPW0 whole entry, looked up): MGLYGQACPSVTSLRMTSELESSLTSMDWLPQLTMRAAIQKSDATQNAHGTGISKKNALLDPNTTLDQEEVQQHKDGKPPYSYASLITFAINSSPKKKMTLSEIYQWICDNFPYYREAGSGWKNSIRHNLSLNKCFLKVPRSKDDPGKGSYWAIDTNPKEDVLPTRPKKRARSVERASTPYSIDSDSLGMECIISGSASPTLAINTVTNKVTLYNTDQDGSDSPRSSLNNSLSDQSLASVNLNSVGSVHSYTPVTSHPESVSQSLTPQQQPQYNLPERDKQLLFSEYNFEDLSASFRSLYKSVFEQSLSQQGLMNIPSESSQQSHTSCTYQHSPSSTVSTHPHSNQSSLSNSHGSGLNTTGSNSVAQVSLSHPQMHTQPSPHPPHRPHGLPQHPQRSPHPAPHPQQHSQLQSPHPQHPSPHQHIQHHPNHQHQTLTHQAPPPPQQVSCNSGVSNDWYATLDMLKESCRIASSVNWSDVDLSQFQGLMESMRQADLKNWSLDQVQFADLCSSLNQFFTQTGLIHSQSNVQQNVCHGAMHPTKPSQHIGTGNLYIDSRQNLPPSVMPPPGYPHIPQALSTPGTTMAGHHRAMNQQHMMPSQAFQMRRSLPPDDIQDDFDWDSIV
active: vorinostat -0.24
inactive: [1] -0.016 | silmitasertib 0.114 | [2] 0.019 | entospletinib 0.022

EAPP (UniProt Q56P03)
inactive: [1] -0.083 | vorinostat 0.029 | silmitasertib -0.086 | [2] 0.024 | entospletinib 0.024

GCN1 (UniProt Q92616)
inactive: [1] 0.01 | silmitasertib 0.114 | [2] 0.033 | entospletinib -0.011
active: vorinostat -0.374

ERLIN2 (UniProt O94905)
inactive: [1] -0.012 | vorinostat 0.032 | silmitasertib 0.019 | [2] -0.005 | entospletinib 0.016

FBXO22 (UniProt Q8NEZ5)
active: vorinostat -0.477
inactive: [1] 0.014 | silmitasertib -0.022 | [2] -0.018 | entospletinib 0.014

GABPB1 (UniProt Q06547)
inactive: [1] 0 | silmitasertib 0.008 | [2] -0.052 | entospletinib -0.004
active: vorinostat -0.299

FTSJ3 (UniProt Q8IY81)
inactive: [1] -0.034 | vorinostat 0.068 | silmitasertib 0.017 | [2] 0.012 | entospletinib -0.043

FAM118A (UniProt Q9NWS6)
active: vorinostat -0.834
inactive: [1] 0.027 | silmitasertib 0.024 | [2] -0.003 | entospletinib -0.014

GGT7 (UniProt Q9UJ14)
inactive: [1] -0.094 | silmitasertib -0.017 | [2] 0.015 | entospletinib -0.056
active: vorinostat 0.244

GEMIN4 (UniProt P57678)
active: vorinostat -0.435
inactive: [1] -0.025 | silmitasertib 0.1 | [2] 0.019 | entospletinib 0.034

FYN (UniProt P06241)
inactive: [1] -0.047 | vorinostat 0.091 | silmitasertib -0.001 | [2] -0.027 | entospletinib 0.156

EIF2B4 (UniProt Q9UI10)
inactive: [1] 0.028 | vorinostat -0.135 | silmitasertib 0.013 | [2] -0.006 | entospletinib -0.05

FIBP (UniProt O43427)
inactive: [1] -0.049 | vorinostat -0.006 | silmitasertib 0.119 | [2] -0.02 | entospletinib -0.049

GGA2 (UniProt Q9UJY4)
inactive: [1] -0.042 | silmitasertib 0.016 | [2] 0.022 | entospletinib -0.026
active: vorinostat -0.313

GIGYF2 (UniProt Q6Y7W6)
active: vorinostat -0.252
inactive: [1] -0.001 | silmitasertib -0.007 | [2] -0.042 | entospletinib 0.017

ENO1, A0A2R8YEM5
inactive: [1] -0.032 | vorinostat 0.119 | silmitasertib -0.005 | [2] 0.017 | entospletinib 0.04

EP300 (UniProt Q09472)
UniProt Q09472, sequence (Q09472 whole entry, looked up): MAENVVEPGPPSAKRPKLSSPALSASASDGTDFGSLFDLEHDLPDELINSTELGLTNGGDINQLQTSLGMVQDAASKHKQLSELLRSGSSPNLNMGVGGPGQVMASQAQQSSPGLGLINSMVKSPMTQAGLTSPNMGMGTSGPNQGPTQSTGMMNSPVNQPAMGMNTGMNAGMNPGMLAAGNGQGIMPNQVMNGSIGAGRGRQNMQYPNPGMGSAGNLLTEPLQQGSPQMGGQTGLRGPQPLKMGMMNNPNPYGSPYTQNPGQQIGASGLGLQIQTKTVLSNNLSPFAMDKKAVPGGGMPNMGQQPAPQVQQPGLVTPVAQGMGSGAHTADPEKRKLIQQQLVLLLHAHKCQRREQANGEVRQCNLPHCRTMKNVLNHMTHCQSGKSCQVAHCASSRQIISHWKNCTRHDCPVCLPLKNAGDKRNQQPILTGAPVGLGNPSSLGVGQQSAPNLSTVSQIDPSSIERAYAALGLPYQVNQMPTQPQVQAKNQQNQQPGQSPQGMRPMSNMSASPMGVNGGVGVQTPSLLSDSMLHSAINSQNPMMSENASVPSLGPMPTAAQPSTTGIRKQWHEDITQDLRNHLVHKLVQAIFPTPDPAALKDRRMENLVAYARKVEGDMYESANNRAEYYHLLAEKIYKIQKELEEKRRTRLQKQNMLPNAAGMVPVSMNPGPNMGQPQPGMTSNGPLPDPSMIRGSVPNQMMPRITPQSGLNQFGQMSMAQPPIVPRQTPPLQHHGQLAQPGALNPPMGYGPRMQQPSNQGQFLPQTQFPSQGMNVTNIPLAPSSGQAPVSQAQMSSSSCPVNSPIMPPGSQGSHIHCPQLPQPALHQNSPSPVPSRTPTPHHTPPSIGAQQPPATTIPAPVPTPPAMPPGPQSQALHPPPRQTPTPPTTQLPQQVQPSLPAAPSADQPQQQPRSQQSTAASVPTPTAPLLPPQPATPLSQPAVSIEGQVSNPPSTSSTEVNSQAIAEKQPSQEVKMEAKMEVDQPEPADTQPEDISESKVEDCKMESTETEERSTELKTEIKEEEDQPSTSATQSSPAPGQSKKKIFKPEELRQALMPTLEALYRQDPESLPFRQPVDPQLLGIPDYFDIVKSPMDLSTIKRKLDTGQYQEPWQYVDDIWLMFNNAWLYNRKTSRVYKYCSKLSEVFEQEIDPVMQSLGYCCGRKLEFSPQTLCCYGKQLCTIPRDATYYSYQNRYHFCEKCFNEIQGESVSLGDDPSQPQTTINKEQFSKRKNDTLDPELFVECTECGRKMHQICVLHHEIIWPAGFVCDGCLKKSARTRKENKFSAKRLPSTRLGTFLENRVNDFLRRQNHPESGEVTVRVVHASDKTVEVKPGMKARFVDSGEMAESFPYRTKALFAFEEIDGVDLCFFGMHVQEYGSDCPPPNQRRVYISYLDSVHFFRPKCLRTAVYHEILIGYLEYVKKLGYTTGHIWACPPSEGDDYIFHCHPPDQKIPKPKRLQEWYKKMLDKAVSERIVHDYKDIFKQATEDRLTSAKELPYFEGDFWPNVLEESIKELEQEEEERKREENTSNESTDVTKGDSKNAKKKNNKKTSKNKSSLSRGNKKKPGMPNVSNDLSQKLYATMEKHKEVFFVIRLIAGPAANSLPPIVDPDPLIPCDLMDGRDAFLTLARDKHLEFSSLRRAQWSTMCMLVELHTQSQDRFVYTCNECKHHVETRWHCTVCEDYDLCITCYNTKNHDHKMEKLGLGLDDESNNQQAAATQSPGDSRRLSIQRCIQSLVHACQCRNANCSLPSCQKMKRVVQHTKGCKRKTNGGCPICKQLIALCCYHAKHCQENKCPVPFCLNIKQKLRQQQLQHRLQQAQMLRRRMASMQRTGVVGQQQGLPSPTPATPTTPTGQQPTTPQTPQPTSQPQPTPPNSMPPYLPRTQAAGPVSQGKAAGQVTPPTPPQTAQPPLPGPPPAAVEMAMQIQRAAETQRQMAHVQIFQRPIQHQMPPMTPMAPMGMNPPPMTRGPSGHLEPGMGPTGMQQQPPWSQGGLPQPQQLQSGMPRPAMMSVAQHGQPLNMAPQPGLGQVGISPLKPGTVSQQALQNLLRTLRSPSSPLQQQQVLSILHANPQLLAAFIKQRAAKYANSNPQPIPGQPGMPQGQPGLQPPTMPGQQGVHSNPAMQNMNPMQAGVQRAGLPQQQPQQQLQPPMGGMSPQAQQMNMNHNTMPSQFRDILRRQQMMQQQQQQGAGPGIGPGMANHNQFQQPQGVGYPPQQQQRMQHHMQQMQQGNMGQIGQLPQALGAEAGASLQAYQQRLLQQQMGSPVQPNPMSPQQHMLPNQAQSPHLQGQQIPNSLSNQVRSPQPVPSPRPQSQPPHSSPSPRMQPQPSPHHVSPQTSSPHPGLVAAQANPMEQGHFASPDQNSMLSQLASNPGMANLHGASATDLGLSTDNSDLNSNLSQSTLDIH
active: vorinostat -0.338
inactive: [1] 0.018 | silmitasertib 0.06 | [2] 0.015 | entospletinib -0.005

EIF2B3 (UniProt Q9NR50)
active: vorinostat -0.244
inactive: [1] -0.006 | silmitasertib 0.01 | [2] 0.009 | entospletinib -0.004

ERCC4 (UniProt Q92889)
active: vorinostat -0.241
inactive: [1] 0.026 | silmitasertib 0.002 | [2] -0.065 | entospletinib 0.021

G6PD isoform 2 (UniProt P11413)
UniProt P11413, sequence (P11413 whole entry, looked up): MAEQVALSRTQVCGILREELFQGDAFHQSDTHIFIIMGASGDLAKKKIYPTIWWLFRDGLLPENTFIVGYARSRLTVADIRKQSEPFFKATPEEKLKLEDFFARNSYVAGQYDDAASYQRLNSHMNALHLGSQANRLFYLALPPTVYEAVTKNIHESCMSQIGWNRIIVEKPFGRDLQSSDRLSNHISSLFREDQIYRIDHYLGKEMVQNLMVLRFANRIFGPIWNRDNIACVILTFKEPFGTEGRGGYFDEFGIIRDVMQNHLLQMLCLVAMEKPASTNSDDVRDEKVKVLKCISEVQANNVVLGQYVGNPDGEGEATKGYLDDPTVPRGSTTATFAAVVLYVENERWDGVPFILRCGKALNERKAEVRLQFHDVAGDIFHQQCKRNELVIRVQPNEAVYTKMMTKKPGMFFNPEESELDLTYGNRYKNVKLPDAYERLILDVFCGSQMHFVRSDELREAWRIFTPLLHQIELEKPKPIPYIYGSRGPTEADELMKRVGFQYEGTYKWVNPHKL
active: vorinostat -0.46
inactive: [1] 0.008 | silmitasertib -0.008 | [2] -0.003 | entospletinib 0.032

GABPB1 isoform 3 (UniProt Q06547)
inactive: [1] -0.012 | silmitasertib 0.08 | [2] 0.067 | entospletinib -0.024
active: vorinostat -0.41
